# Test results reported in PubChem BioAssay AID602144 (Vanderbilt Specialized Chemistry Center, 2011).
# The source made the active and inactive calls. No stated cut-off is given here; in the data, active means remaining activity below about 50%; inactive means the rest.
# Molecular target: Phospholipase D1 (Homo sapiens) (UniProt Q13393)
# Experiment: PLD1 inhibitors in cells, Calu-1 cells, single concentration (AID 602144);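 further: tested at 200 nM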
# Details: cellular PLD1 activity, active compounds read low
# Phospholipase D1 (Homo sapiens), sequence (Q13393 whole entry, looked up): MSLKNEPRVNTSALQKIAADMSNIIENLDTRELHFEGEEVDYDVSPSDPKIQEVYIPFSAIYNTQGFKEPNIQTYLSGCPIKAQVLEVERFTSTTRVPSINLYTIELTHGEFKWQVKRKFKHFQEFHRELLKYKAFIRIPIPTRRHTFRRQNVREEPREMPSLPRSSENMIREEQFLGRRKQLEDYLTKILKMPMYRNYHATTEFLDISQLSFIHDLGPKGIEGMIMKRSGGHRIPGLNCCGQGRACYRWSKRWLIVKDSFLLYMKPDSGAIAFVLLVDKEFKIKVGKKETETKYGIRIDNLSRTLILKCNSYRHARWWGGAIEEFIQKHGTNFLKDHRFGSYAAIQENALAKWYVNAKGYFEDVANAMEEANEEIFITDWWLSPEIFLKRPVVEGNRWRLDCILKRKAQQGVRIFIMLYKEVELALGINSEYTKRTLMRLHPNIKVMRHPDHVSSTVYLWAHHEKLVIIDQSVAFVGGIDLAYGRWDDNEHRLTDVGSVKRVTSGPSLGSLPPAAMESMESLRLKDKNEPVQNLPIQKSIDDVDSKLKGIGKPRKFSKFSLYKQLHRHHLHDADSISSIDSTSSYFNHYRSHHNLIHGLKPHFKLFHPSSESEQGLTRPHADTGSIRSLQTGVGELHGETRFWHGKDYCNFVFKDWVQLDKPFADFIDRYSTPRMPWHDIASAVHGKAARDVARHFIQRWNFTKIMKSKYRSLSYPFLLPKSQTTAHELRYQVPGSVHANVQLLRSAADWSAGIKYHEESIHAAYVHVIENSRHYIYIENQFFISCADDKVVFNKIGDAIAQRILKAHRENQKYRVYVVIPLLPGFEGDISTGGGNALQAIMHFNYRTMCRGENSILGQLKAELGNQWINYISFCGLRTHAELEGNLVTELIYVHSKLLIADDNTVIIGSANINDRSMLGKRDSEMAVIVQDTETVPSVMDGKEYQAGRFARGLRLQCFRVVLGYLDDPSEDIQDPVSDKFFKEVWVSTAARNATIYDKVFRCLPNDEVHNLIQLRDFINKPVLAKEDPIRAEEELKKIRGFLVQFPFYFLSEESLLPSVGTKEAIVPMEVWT
# Phospholipase D1 (Homo sapiens), sequence (Q13393 whole entry, looked up): as above
row,Structure (SMILES),remaining activity
1,O=C1Cc2cc(CCN3CCN(c4nsc5ccccc45)CC3)c(Cl)cc2N1,75.1% (inactive)
2,O=C(NCCN1CCC(n2c(=O)[nH]c3ccccc32)CC1)C1CCCCCC1,98.9% (inactive)
3,Nc1cccc(Cl)c1C(=O)NCCN1CCC(n2c(=O)[nH]c3ccccc32)CC1,89.2% (inactive)
4,O=C(NCCN1CCC(c2nc3ccccc3[nH]2)CC1)C1CC1c1ccccc1 (stereo not given),56.9% (inactive)
5,C[C@H](CN1CCC(n2nnc3ccccc32)CC1)NC(=O)c1cnc2ccccc2c1,38.2% (active)
